# Tests used:
# Test in all cases: DAPPL (digital affinity profiling via proximity ligation, sequencing); 10 mM Tris-HCl pH 7.5, 50 mM NaCl, 1 mM DTT, 4% glycerol, room temperature, 30 min; GST-TFs on glutathione beads, 16-mer random dsDNA library, 0.1% formaldehyde crosslink after washing; high values mean tight binding
# Conditions in all cases: protein: recombinant; tags: N-terminal GST; dsDNA, one strand shown
# ELK1 = target: T1, ELK1 (Homo sapiens, UniProt P19419 1-428)
# T1 sequence: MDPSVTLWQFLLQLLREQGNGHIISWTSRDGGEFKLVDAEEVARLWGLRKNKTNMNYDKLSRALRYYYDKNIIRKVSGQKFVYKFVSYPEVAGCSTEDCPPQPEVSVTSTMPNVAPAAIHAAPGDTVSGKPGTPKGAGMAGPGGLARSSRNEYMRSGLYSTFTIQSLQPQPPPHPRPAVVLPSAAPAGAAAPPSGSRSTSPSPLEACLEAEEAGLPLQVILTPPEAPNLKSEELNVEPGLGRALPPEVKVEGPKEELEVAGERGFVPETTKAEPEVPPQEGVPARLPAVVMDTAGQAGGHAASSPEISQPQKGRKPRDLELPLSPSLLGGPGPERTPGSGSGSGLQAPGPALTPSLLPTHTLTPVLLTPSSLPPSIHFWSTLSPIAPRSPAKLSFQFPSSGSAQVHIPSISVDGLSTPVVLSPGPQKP
# How it was run: (§1)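 Beads coated with glutathione captured GST-fused human transcription factors that had been expressed in yeast, and the factors were then given DNA barcodes and pooled with a tag-only sample. The pools were incubated with 200 nmole of a random double-stranded 16-mer DNA library in Tris/NaCl/DTT/glycerol buffer for 30 min at room temperature, washed, crosslinked with 0.1% formaldehyde and proximity-ligated with BsaI/T4 ligase at 37 °C for 1 h. PCR amplification and Illumina NextSeq500 sequencing came last. Binding signal is each hexamer's read frequency for a factor divided by its frequency for the tag-only sample.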
# GABPA = target: T2, GABPA (Homo sapiens, UniProt Q06546 1-454)
# T2 sequence: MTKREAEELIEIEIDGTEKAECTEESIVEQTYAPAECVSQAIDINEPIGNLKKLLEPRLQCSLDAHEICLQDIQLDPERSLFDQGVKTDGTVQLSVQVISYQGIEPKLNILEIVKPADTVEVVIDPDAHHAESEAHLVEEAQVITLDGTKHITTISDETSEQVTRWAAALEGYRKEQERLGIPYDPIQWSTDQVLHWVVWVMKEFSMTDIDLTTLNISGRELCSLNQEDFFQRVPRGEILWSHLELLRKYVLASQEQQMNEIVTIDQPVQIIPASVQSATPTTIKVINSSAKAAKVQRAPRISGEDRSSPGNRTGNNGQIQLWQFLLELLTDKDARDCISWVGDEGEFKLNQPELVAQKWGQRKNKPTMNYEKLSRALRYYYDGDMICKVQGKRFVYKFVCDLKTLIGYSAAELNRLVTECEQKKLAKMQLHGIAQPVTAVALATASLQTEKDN
# How it was run: as §1
# ERG = target: T3, ERG (Homo sapiens, UniProt P11308 1-479)
# T3 sequence: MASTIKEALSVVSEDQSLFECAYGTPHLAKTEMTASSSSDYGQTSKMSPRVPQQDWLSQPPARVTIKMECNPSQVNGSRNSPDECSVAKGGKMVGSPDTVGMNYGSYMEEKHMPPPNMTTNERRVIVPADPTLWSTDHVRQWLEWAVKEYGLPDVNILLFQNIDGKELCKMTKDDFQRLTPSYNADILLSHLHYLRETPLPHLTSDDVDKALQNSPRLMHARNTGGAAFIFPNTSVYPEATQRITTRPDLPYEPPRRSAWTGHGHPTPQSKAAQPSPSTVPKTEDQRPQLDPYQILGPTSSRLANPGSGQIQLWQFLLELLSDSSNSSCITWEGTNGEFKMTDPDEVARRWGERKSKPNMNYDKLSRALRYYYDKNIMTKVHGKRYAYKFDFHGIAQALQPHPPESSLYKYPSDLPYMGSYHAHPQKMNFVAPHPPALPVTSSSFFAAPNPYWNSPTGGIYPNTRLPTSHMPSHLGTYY
# How it was run: as §1
# ELK3 = target: T4, ELK3 (Homo sapiens, UniProt P41970 1-407)
# T4 sequence: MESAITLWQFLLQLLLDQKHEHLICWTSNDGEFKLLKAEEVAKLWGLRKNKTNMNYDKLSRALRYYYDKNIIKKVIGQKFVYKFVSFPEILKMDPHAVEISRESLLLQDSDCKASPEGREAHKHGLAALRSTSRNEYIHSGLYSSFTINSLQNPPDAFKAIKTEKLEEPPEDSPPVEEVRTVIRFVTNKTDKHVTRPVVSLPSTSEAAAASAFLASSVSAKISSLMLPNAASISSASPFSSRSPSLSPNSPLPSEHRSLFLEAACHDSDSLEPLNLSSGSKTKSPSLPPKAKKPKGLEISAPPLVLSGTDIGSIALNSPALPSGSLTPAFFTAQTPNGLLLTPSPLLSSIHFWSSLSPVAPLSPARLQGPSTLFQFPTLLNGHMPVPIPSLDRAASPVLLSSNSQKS
# How it was run: as §1
# ETV5 = ETV5 (Homo sapiens, UniProt P41161 1-510)
# Sequence of ETV5 (P41161 whole entry): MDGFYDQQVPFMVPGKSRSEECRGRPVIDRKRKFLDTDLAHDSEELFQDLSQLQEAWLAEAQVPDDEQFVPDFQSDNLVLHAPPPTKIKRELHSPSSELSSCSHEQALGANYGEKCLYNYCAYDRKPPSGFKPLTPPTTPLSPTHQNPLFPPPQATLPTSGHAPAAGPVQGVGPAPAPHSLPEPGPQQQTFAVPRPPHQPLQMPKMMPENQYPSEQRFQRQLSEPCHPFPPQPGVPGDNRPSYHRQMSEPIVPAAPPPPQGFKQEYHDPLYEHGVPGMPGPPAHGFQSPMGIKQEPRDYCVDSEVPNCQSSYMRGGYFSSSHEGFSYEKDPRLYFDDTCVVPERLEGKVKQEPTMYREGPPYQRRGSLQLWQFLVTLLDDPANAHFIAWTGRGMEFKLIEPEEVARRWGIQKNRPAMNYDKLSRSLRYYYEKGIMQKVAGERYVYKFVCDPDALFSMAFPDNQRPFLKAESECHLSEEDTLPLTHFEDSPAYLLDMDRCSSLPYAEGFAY
# How it was run: as §1
# SPIC = target: T5, SPIC (Homo sapiens, UniProt Q8N5J4 1-248)
# T5 sequence: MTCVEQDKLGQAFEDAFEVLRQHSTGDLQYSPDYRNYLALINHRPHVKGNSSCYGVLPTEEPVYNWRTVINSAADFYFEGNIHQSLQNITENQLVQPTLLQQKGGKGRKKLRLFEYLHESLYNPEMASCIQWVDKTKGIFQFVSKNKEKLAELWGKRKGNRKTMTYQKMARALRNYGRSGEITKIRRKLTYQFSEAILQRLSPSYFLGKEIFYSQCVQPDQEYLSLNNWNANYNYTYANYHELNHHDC
# How it was run: as §1
# ELF4 = ELF4 (Homo sapiens, UniProt Q99607 1-663)
# Sequence of ELF4 (Q99607 whole entry): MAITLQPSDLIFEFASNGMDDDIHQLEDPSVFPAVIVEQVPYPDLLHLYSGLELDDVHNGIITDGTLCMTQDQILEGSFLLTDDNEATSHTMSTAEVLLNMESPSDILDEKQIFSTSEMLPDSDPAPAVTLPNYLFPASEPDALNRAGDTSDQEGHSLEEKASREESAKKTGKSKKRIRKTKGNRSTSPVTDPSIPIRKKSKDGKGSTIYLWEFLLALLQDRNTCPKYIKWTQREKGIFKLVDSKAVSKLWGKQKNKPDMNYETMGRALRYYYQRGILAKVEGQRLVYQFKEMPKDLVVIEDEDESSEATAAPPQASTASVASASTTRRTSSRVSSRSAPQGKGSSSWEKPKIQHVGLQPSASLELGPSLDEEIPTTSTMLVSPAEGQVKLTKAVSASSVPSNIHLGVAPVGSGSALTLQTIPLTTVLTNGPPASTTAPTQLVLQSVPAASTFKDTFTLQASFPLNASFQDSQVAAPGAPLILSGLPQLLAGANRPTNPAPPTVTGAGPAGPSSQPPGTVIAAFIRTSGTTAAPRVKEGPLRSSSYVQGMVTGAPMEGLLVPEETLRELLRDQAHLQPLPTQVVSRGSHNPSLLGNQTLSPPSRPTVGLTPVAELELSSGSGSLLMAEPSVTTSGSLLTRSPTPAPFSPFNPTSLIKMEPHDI
# How it was run: as §1
# ELK4 = target: T6, ELK4 (Homo sapiens, UniProt P28324-2 1-405)
# T6 sequence: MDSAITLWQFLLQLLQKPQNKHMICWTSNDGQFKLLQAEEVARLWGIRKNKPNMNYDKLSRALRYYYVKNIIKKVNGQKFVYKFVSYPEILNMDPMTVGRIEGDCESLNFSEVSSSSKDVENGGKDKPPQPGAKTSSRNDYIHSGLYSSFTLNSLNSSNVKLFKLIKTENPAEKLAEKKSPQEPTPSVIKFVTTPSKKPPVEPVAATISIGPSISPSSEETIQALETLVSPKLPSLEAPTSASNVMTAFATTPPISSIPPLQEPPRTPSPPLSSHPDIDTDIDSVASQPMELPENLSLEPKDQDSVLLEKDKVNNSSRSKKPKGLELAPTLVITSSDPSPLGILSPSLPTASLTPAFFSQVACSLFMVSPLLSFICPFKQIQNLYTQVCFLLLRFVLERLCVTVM
# How it was run: as §1
# ETV1 = ETV1 (Homo sapiens, UniProt P50549 1-477)
# Sequence of ETV1 (P50549 whole entry): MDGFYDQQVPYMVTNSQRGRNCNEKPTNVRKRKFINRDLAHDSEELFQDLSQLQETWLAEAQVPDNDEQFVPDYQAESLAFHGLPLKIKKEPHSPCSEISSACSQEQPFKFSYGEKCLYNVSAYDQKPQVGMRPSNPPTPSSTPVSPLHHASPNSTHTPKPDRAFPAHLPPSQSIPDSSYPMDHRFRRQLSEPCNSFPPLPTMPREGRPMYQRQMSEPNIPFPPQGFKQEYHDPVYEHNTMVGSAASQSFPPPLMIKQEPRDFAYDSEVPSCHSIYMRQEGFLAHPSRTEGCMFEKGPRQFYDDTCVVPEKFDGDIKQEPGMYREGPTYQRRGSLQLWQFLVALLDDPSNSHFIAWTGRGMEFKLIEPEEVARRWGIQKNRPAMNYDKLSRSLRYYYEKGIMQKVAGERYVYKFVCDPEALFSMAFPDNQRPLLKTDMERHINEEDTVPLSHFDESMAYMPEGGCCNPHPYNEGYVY
# How it was run: as §1
# ETS2 = target: T7, ETS2 (Homo sapiens, UniProt P15036 1-469)
# T7 sequence: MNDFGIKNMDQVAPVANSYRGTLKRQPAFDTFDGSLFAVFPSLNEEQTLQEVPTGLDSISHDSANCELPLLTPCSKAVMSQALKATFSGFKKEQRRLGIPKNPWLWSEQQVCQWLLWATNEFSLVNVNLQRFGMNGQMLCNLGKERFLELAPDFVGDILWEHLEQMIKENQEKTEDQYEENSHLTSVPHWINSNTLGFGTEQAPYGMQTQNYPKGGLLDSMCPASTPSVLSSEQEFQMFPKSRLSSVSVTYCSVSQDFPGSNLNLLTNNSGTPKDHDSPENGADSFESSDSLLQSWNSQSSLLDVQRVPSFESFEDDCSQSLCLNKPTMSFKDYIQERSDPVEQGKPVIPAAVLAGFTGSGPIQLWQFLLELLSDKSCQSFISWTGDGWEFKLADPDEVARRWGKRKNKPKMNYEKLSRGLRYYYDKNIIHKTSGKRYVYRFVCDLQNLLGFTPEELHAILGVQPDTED
# How it was run: as §1
# SPDEF = target: T8, SPDEF (Homo sapiens, UniProt O95238 1-335)
# T8 sequence: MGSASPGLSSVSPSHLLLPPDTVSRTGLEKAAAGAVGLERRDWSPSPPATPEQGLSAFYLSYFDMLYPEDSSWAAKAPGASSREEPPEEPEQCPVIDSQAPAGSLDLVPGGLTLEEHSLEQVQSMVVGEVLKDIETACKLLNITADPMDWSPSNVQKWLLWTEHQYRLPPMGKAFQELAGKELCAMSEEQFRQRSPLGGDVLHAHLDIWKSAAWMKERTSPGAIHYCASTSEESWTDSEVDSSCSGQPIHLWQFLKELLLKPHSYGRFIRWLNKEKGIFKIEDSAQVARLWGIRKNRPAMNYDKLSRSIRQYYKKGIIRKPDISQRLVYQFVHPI
# How it was run: as §1
# ETV7 = target: T9, ETV7 (Homo sapiens, UniProt Q9Y603 1-341)
# T9 sequence: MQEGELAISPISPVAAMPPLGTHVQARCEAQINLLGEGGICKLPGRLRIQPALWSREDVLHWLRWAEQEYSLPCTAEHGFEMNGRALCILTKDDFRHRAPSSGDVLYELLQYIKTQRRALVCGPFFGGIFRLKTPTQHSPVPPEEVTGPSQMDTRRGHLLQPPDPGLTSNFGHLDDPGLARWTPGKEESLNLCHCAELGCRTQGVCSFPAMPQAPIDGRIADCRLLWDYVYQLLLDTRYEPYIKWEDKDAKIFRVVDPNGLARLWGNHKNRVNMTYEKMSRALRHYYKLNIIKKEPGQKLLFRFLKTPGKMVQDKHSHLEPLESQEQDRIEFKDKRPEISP
# How it was run: as §1
# ETV3 = target: T10, ETV3 (Homo sapiens, UniProt P41162-2 1-143)
# T10 sequence: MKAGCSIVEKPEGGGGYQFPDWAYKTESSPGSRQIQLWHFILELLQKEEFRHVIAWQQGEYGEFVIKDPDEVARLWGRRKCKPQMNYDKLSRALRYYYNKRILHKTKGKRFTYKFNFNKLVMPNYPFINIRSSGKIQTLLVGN
# How it was run: as §1
# ETV6 = ETV6 (Homo sapiens, UniProt P41212 1-452)
# Sequence of ETV6 (P41212 whole entry): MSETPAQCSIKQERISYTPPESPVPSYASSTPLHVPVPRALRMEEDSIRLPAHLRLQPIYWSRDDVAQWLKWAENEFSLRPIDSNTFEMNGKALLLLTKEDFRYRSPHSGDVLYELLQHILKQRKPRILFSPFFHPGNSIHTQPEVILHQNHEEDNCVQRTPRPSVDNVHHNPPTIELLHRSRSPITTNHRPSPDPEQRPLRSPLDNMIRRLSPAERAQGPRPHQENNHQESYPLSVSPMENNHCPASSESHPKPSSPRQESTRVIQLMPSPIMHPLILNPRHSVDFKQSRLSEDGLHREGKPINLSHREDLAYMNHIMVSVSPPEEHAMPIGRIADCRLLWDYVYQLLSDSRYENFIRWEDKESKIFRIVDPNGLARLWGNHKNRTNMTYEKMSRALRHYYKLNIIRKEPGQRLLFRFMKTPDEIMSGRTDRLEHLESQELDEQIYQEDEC
# How it was run: as §1
sequence,measurement,setting,value
GAAGCC,binding signal,ELK1,"1.06 fold enrichment (6-mer frequency, TF over GST control)"
same,binding signal,GABPA,"1 fold enrichment (6-mer frequency, TF over GST control)"
same,binding signal,ERG,"1.08 fold enrichment (6-mer frequency, TF over GST control)"
same,binding signal,ELK3,"1.05 fold enrichment (6-mer frequency, TF over GST control)"
same,binding signal,ETV5,"1.07 fold enrichment (6-mer frequency, TF over GST control)"
same,binding signal,SPIC,"1 fold enrichment (6-mer frequency, TF over GST control)"
same,binding signal,ELF4,"1.04 fold enrichment (6-mer frequency, TF over GST control)"
same,binding signal,ELK4,"1.01 fold enrichment (6-mer frequency, TF over GST control)"
same,binding signal,ETV1,"1.04 fold enrichment (6-mer frequency, TF over GST control)"
same,binding signal,ETS2,"1.01 fold enrichment (6-mer frequency, TF over GST control)"
same,binding signal,SPDEF,"1.01 fold enrichment (6-mer frequency, TF over GST control)"
same,binding signal,ETV7,"1.12 fold enrichment (6-mer frequency, TF over GST control)"
same,binding signal,ETV3,"1 fold enrichment (6-mer frequency, TF over GST control)"
same,binding signal,ETV6,"1.09 fold enrichment (6-mer frequency, TF over GST control)"
